# Reference: PubChem BioAssay AID1159580 (chemical genetic matrix, 2015)
# Several values for one entry are separate records, joined by “and”; a condition that tells them apart may be missing. Identical values can stand only once. The campaign covered roughly 5,500 compounds. About 2,000 (36%) were called active. About 18% were inconclusive and are not listed. This is one part of the list. Unmarked numbers belong to inactive results. No stated cut-off is given here; in the data, active means normalized growth mostly below about 0.91 (no sharp cut-off); inconclusive means no clear call, values can overlap the other calls; inactive means mostly above about 0.92.
# Experiment: chemical genetic growth profiling, strain panel (AID 1159580);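 further: tested at 20 µM; growth read once vehicle control cultures reached saturation at 30 °C; 1 = growth at the plate median or of vehicle wells; lower values mean less growth of the strain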
# Details: S. cerevisiae deletion strains, growth OD
structure (smiles),measurement,setting,value
CC(C)c1c(O)ccc2c1CCC1[C@@](C)(CO)CCC[C@]21C (stereo not given in full),normalized growth,"locus YAL013W, strain DEP1, hits give low values",0.978
same,normalized growth,"locus YAL021C, strain ccr4, hits give low values",1.01
same,normalized growth,"locus YAL026C, strain drs2, hits give low values",1.01
same,normalized growth,"locus YAL030W, strain snc1, hits give low values",1.01
same,normalized growth,"locus YBL061C, strain skt5, hits give low values",1.01
same,normalized growth,"locus YBR009C, strain hhf1, hits give low values",1.04
same,normalized growth,"locus YBR021W, strain FUR4, hits give low values",0.945
same,normalized growth,"locus YBR023C, strain chs3, hits give low values",1.03
same,normalized growth,"locus YBR171W, strain sec66, hits give low values",1.02
same,normalized growth,"locus YBR229C, strain ROT2, hits give low values",0.958
same,normalized growth,"locus YBR231C, strain swc5, hits give low values",1.02
same,normalized growth,"locus YBR279W, strain paf1, hits give low values",1.02
same,normalized growth,"locus YCL011C, strain gbp2, hits give low values",1.02
same,normalized growth,"locus YCL016C, strain dcc1, hits give low values",1.02
same,normalized growth,"locus YCL029C, strain bik1, hits give low values",0.941
same,normalized growth,"locus YCL069W, strain vba3, hits give low values",1.02
same,normalized growth,"locus YCR088W, strain abp1, hits give low values",1.02
same,normalized growth,"locus YDL005C, strain med2, hits give low values",1.02
same,normalized growth,"locus YDL035C, strain GPR1, hits give low values",0.964
same,normalized growth,"locus YDL040C, strain nat1, hits give low values",1.01
same,normalized growth,"locus YDL074C, strain BRE1, hits give low values",0.834
same,normalized growth,"locus YDL101C, strain DUN1, hits give low values",0.947
same,normalized growth,"locus YDL134C, strain PPH21, hits give low values",0.911
same,normalized growth,"locus YDL185W, strain tfp1, hits give low values",0.975
same,normalized growth,"locus YDL192W, strain arf1, hits give low values",0.92
same,normalized growth,"locus YDR001C, strain nth1, hits give low values",1.01
same,normalized growth,"locus YDR069C, strain doa4, hits give low values",1
same,normalized growth,"locus YDR101C, strain arx1, hits give low values",0.967
same,normalized growth,"locus YDR137W, strain rgp1, hits give low values",0.885
same,normalized growth,"locus YDR150W, strain NUM1, hits give low values",0.983
same,normalized growth,"locus YDR159W, strain sac3, hits give low values",1.02
same,normalized growth,"locus YDR162C, strain NBP2, hits give low values",0.79 (active)
same,normalized growth,"locus YDR195W, strain ref2",1.05
same,normalized growth,"locus YDR297W, strain sur2, hits give low values",1.02
same,normalized growth,"locus YDR318W, strain mcm21, hits give low values",0.911 (active)
same,normalized growth,"locus YDR334W, strain swr1, hits give low values",1.03
same,normalized growth,"locus YDR335W, strain msn5, hits give low values",1.03
same,normalized growth,"locus YDR388W, hits give low values",0.957
same,normalized growth,"locus YDR392W, strain spt3, hits give low values",0.991
same,normalized growth,"locus YDR502C, strain sam2, hits give low values",0.898 (active)
same,normalized growth,"locus YEL003W, strain gim4, hits give low values",1.01
same,normalized growth,"locus YEL037C, strain rad23, hits give low values",1.02
same,normalized growth,"locus YEL061C, strain CIN8 (second series), hits give low values",1.03
same,normalized growth,"locus YEL061C, strain CIN8, hits give low values",0.971
same,normalized growth,"locus YER015W, strain faa2, hits give low values",1.02
same,normalized growth,"locus YER016W, strain bim1, hits give low values",1.01
same,normalized growth,"locus YER110C, hits give low values",0.971
same,normalized growth,"locus YER111C, strain swi4, hits give low values",1.04
same,normalized growth,"locus YER155C, strain BEM2 (second series), hits give low values",1.03
same,normalized growth,"locus YER155C, strain BEM2, hits give low values",0.966
same,normalized growth,"locus YER167W, strain BCK2, hits give low values",0.949
same,normalized growth,"locus YFR010W, strain ubp6, hits give low values",1.03
same,normalized growth,"locus YGL078C, strain dbp3, hits give low values",0.961
same,normalized growth,"locus YGL086W, strain mad1, hits give low values",0.898 (active)
same,normalized growth,"locus YGL167C, strain pmr1, hits give low values",1.01
same,normalized growth,"locus YGL173C, strain kem1, hits give low values",1.02
same,normalized growth,"locus YGL227W, strain vid30, hits give low values",1.02
same,normalized growth,"locus YGL240W, strain doc1, hits give low values",1.01
same,normalized growth,"locus YGL248W, strain PDE1, hits give low values",0.924
same,normalized growth,"locus YGL253W, strain hxk2, hits give low values",1.01
same,normalized growth,"locus YGR078C, strain PAC10, hits give low values",0.889
same,normalized growth,"locus YGR135W, strain pre9, hits give low values",0.93
same,normalized growth,"locus YGR252W, strain gcn5, hits give low values",0.88
same,normalized growth,"locus YHR013C, strain ard1, hits give low values",1.03
same,normalized growth,"locus YHR027C, strain rpn1, hits give low values",1.03
same,normalized growth,"locus YHR030C, strain SLT2, hits give low values",1.04
same,normalized growth,"locus YHR079C, strain IRE1 (second series), hits give low values",0.96
same,normalized growth,"locus YHR079C, strain IRE1, hits give low values",1.07
same,normalized growth,"locus YHR094C, strain hxt1, hits give low values",0.958
same,normalized growth,"locus YHR129C, strain ARP1, hits give low values",0.949
same,normalized growth,"locus YHR142W, strain chs7, hits give low values",1.01
same,normalized growth,"locus YHR200W, strain rpn10, hits give low values",0.931
same,normalized growth,"locus YIL066C, strain RNR3, hits give low values",0.94
same,normalized growth,"locus YIL073C, strain SPO22, hits give low values",0.871
same,normalized growth,"locus YIL125W, strain kgd1, hits give low values",0.973
same,normalized growth,"locus YIR030C, strain dcg1, hits give low values",0.954
same,normalized growth,"locus YJL092W, strain hpr5, hits give low values",1.01
same,normalized growth,"locus YJL095W, strain BCK1 (second series), hits give low values",1
same,normalized growth,"locus YJL095W, strain BCK1, hits give low values",0.811 and 1.03
same,normalized growth,"locus YJL115W, strain asf1, hits give low values",1.03
same,normalized growth,"locus YJL129C, strain trk1, hits give low values",0.961
same,normalized growth,"locus YJL134W, strain LCB3, hits give low values",0.973
same,normalized growth,"locus YJL154C, strain vps35, hits give low values",1.01
same,normalized growth,"locus YJL164C, strain tpk1, hits give low values",1.02
same,normalized growth,"locus YJL166W, strain qcr8, hits give low values",1.01
